Reference: the supplement of paper PMC6555819

Key:
Assay in all cases: PBM binding z-score (relative to random genomic background probes); higher = stronger binding; sequences stand for … in GC…GCGATTGACAGCGTAGAATGAAGG
[1] = test system: PPARg:RXRa DBDmut IVT, anti-RXR (DBD mutation: RXRa K156A/R161A, NR concentration 270 nM, RXRa partner concentration 90 nM)
In short: (§1)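 Binding buffer was PBS pH 7.4 with 2% milk, 0.02% Triton X-100, 1 mM DTT, 0.2 mg/mL BSA and 0.4 mg/ml salmon testes DNA. In it, ligand-free nuclear receptor dimers were incubated 1 h on custom Agilent 4×180K protein-binding microarrays carrying double-stranded probes. Antibodies against each partner (one per run) detected binding, and z-scores were calculated against random background probes after regression normalization of scanned fluorescence.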

[2] = test system: PPARg:RXRa IVT, anti-PPARg (NR concentration 270 nM, RXRa partner concentration 90 nM)
In short: as §1

[3] = test system: PPARg DBDmut:RXRa IVT, anti-PPARg (DBD mutation: PPARg1 K132A/R137A, NR concentration 270 nM, RXRa partner concentration 90 nM)
In short: as §1

[4] = test system: PPARg DBDmut IVT, anti-PPARg (DBD mutation: PPARg1 K132A/R137A, NR concentration 270 nM)
In short: as §1

[5] = test system: PPARg homodimer (NR concentration 180 nM)
In short: as §1

[6] = test system: PXR:RXRa (NR concentration 270 nM, RXRa partner concentration 90 nM)
In short: as §1

[7] = test system: PXR homodimer (NR concentration 270 nM)
In short: as §1

[8] = test system: RARa:RXR (NR concentration 270 nM, RXRa partner concentration 90 nM)
In short: as §1

[9] = test system: RARa homodimer (NR concentration 270 nM)
In short: as §1

[10] = test system: RARb:RXRa (NR concentration 270 nM, RXRa partner concentration 90 nM)
In short: as §1

Sequence	PBM binding z-score [1]	PBM binding z-score [2]	PBM binding z-score [3]	PBM binding z-score [4]	PBM binding z-score [5]	PBM binding z-score [6]	PBM binding z-score [7]	PBM binding z-score [8]	PBM binding z-score [9]	PBM binding z-score [10]
TTACCAAGGTGAAGGTCGTTGACCCCTCTGTAGA	1.51	3.73	-0.0772	-0.567	2.99	4.73	0.313	5.73	0.145	2.87
TCTTGTAGATCTATAGAGGTTAAGAAAGTGCGCT	1.2	0.683	0.144	0.174	0.213	2.66	-0.0488	1.63	0.178	0.906
ATCTCTAGGTAACCAAGTTGAGTGAATGCCGAAC	3.51	2.64	0.787	1.26	0.031	-0.00792	0.194	0.144	0.0193	0.243
CAAACCAGGTCACCGGAAGGTCAAAGTCCGCATG	5.78	6.75	1.83	1.5	9.32	6.5	3.77	8.09	3.77	5.33
TTACCAAGGTGCAGGTCGTTGATCCCTCTGTAGA	-0.00827	0.492	-0.281	-1.32	-0.014	0.4	0.135	0.7	-0.516	0.624
CATACAGGGTCAGCTAGGCCAGAGCAGGGACGGC	0.983	2.45	0.782	0.361	1.29	2.04	0.078	2.84	0.253	4.15
CCTTACGGGTCAAGATTATAGCACGGGTGGTACG	1.74	2.81	-0.14	0.0306	2.2	2.85	-0.0377	4.07	1.11	3.98
TGAATGAGGTTATAAGATCAGGGAGCGTTGCAAA	0.796	1.56	0.774	-0.572	0.0916	0.406	-0.17	0.968	-0.286	1.03
GCGACTGGGGCAAAGCAGGTTACCCTAAGGTTGG	4.69	3.9	-0.575	-1.15	0.0575	0.0911	-0.579	0.634	-1.43	0.752
AATACAAGGTCACTAGGCCAGAGTAGGTACGAAT	4.85	6.56	2.9	1.98	3.01	3.63	0.919	4.05	1.19	5.31
CCTCGGACGACAGAAGGTCAGAGCTGTCCGCTTT	-0.0338	-0.307	-1.28	-2.04	1.12	1.35	-0.144	2.01	-0.163	2.67
CCTACTGGGCCATCCAGAGGTCATTGATCATATG	4.14	4.6	0.419	0.464	2.88	5.05	2.23	4.9	0.594	3.21
CCTACTAGGTCAATGGTCAGCTAAAGCAGCTCGC	7.63	7.77	2.1	1.05	2.62	1.26	0.377	1.95	0.521	3.89
CGTCCAAGGTCATAGGAGGTAAGTGAAGACAGAT	2.54	3.38	0.738	0.602	2.39	4.29	1.22	3.98	1.57	4.88
CCTGCTAGGTCATGGTCAGCTTATCTACAGTATG	4.34	3.48	0.0412	-0.178	1.32	1.35	-0.301	2.36	0.172	3.81
TCATGTAGGTAATACAGGTGAAAGTCGGCATCTA	3.86	3.68	0.771	0.521	0.456	0.27	-0.325	0.507	0.465	0.0857
GCTTGCAGATCAAGGTTAAGAAAGACTAAGCTAA	0.163	0.227	-0.556	-0.251	-0.687	0.18	-0.42	0.588	-0.293	0.686
GCAAATAGGTAATACAAGGTGAAAGTCCGATTGT	3.46	2.55	0.642	0.68	0.192	0.778	0.202	1.44	0.308	0.635
CCAGACAGGTGAACGGTAACTCAGTCTGGTACGC	1.49	1.08	-0.573	-0.154	0.0136	-0.325	-0.355	-0.289	-0.204	0.99
GATACAGGGGCAGCTAGAGGCCAGAGTATGGAAA	0.509	0.442	-0.18	-0.917	-0.0981	-0.0351	-0.216	-0.106	-0.394	1.57
ATACCAAGGTGATCCTGAGGTCGTTGATACTAAC	0.567	1.08	0.87	0.266	0.931	3.21	1.41	2.34	0.52	1.39
ATTTCTAGGTAAGACTCAGTTCAGTGAAGAACGC	4.54	2.6	1.64	1.76	1.66	1.39	1.8	0.607	2.29	0.674
TGTCAAAGTTCAAAGGTAACGGAAGTATCCACAC	0.604	4.88	1.63	2.48	3.69	5.74	3.74	6.93	1.65	5.07
